# An excerpt weighted towards active compounds, which were near 8.3% of everything screened.
# Chronic BCR inh = inhibitors of chronic active B-cell receptor signaling; Potency, µM (series often up to 46.1 µM), for the others: at the highest dose activity change, negative = inhibition, usual class: inhibitors; hit rate 0.05% among 340,000; ABC-DLBCL IkBa-CBG/CBR reporter, luminescence ratio, 4 h; AID 493014; active = well fitted inhibition curve with a large enough effect in the signal ratio, with a control signal flat, not every such curve was filed as active; inconclusive = small, poorly fitted or top-dose-only effect, or effect the other way, or a change in a side signal; the % refers to the signal ratio;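 note: potency is the fitted concentration of half-maximal effect; plate controls were basal doxycycline-induced cells for no effect and cells given 10 µM MG132 for full effect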
#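 TMD8 human ABC-DLBCL cells with doxycycline-inducible IκBα–green luciferase fusion and unfused red luciferase, in 0.5% FBS medium; compounds up to 46 uM, 4 h at 37C. Green/red luminescence ratio, filter-overlap corrected, fitted to concentration-response curves.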
# MCF10A rerep = induces DNA re-replication in MCF 10a normal breast cells; MCF 10A DNA re-replication, Hoechst nuclear intensity, 48 h; Potency, µM (series often up to 46.1 µM), without a hit: top-dose activity, positive = re-replication, hits mostly activators; hit rate 2.9% among 350,000; AID 624296; note: potency is the fitted concentration of half-maximal effect; % of control where 0% means no effect; nearly all actives have a fitted effect of over 50% in size
# RORg inh = ROR gamma (mouse) transcription inhibition | hit rate 5.4% among 310,000 | Potency, µM (doses to about 53.6 µM), without a hit: at the top dose activity change, negative = inhibition, actives largely listed as inhibitors | AID 2551 | Drosophila S2 Gal4-RORgamma UAS-luciferase reporter, 20 h; note: potency is the fitted concentration of half-maximal effect; % is set by controls: 0 for no effect and ±100 for the full control effect; nearly all actives have a fitted effect of over 60% in size
# Target sequence (P51450 whole entry, looked up, the tested form may be a part): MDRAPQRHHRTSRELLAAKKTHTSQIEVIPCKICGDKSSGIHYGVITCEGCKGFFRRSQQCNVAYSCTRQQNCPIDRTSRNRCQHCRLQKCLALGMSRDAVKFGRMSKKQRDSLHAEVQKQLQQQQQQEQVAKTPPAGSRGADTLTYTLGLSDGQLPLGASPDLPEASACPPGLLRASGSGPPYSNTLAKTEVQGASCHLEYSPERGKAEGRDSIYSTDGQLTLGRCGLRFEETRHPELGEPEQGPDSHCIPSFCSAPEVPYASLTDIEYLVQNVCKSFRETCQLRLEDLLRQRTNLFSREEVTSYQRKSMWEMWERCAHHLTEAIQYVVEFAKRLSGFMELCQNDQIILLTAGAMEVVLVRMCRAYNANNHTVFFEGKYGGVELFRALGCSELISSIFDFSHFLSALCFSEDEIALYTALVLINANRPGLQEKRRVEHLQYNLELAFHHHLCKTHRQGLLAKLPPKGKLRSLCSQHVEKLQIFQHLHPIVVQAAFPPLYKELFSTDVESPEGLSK
#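 Stable Schneider cell line, Gal4 DNA-binding domain fused to ROR gamma, UAS-luciferase. Cmpd 1 hr RT → CuSO4 700 uM final → 20 hr RT → luciferase reagent 10 min → luminescence.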
# SW480 rereplic = induces DNA re-replication in SW480 colon adenocarcinoma cells | SW480 DNA re-replication, Hoechst DNA content imaging, 48 h | Potency, µM (doses to about 46.1 µM), for inactives: at the highest dose re-replication activation, hits mostly activators | hit rate 1.8% among 340,000 | AID 624297; note: potency is the fitted concentration of half-maximal effect; % of control where 0% means no effect; nearly all actives have a fitted effect of over 55% in size
#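 Quantitative HTS format with DMSO vehicle controls; 48 hr drug incubation at 37 C, then 40 min Hoechst staining and scanning imager measurement at 405 nm excitation.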
# Gal4-VP16 FLuc = Gal4-VP16 reporter inhibition counter-screen; Drosophila S2 Gal4-VP16 UAS-luciferase, luminescence, 20 h; Potency, µM (series often up to 53.6 µM), for inactives: at the highest dose activity, negative = inhibition, hits mostly inhibitors; hit rate 3.5% among 310,000; AID 2546;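 note: Gal4-VP16 expression switched on by copper sulfate through the metallothionein promoter; potency is the fitted concentration of half-maximal effect; % is set by controls: 0 for no effect and ±100 for the full control effect; nearly all actives have a fitted effect of over 50% in size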
# Giardia killer = kills Giardia lamblia; activity change, % at 7.66 µM, hits read low; hit rate 0.15% among 340,000; Giardia lamblia trophozoite viability; in the data active = activity change below about -80%; inconclusive = between about -30% and that limit;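 note: parasites exposed to compound for two days anaerobically before the ATP read; % is set by controls: 0 for no effect and ±100 for the full control effect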
#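 Trophozoites 100 cells/well + cpd; 48 hrs, 37 deg C, anaerobic. ATPLite 1-Step added, 15-30 min RT, luminescence read (ATP-based viability).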
# Numbers without * were called inactive; ? = inconclusive; · = no result given; [ ] = remark or other dose. Unless noted, calls come from the whole dose curve; as a rule, active = well fitted curve in the direction sought with a large enough effect; inconclusive = small, poorly fitted or top-dose-only effect, or another doubt; inactive = no such curve, though single readings can be large; an effect the other way counts as inactive or inconclusive.
SMILES,Chronic BCR inh,MCF10A rerep,RORg inh,SW480 rereplic,Gal4-VP16 FLuc,Giardia killer
O=S(=O)(Nc1cccc(-n2cnnn2)c1)c1cc(Cl)ccc1Cl,2%,18%,-22%,-1%,-1%,16
COc1ccc(-c2nc3nc(SC)nn3cc2C)cc1F,-2%,?,-2%,-2%,25µM*,1
Cc1ccc(N(CC(=O)Nc2cc(C)cc(C)c2)S(=O)(=O)c2c(C)noc2C)cc1,?,?,-28%,?,11µM*,-28
COc1ccc(NC(=O)CCn2cnnn2)cc1,21%,·,·,·,·,·
Cc1cc(C(=O)N/N=C\c2cc(C(C)(C)C)c(O)c(C(C)(C)C)c2)n[nH]1,?,?,6.3µM*,-3%,3.5µM*,-10
CC1(C)CC(=O)C=C(Nc2ccc([N+](=O)[O-])cc2)C1,2%,-14%,5%,-3%,-7%,-7
Cc1ccc(NC(=O)c2nc[nH]c2C(=O)NCc2ccccc2)cc1,11%,7%,·,-2%,·,-18
CCOc1ccccc1NC(=O)/C=C/c1ccc(S(=O)(=O)N2CCOCC2)cc1,?,2%,·,2%,·,-5
CCCCNC(=S)NNC(=O)c1csc(C(C)C)c1,2%,0%,7.9µM*,-3%,?,-20
COc1ccccc1NC(=O)C1CCN(S(=O)(=O)c2cccs2)CC1,0%,-4%,·,4%,·,17
Cn1c(SCc2ccccc2)nnc1-c1ccc2nonc2c1,-11%,0%,45%,1%,4%,-8
NC(=S)N/N=C/c1cn(-c2ccccc2)nc1-c1cccnc1,?,16%,6.3µM*,21%,8.9µM*,11
COc1ccc(OCCN(C)C(=O)c2cccc(S(=O)(=O)N(C)c3ccccc3)c2)cc1,?,?,·,-6%,·,-2
Cc1sc2ncnc(SCc3ccc(C(=O)O)cc3)c2c1C,4%,19%,-2%,?,-21%,-13
CCOC(OCC)c1cn(Cc2ccc(C(=O)c3ccccc3)cc2)nn1,?,?,?,127%,18µM*,14
O=c1c2c(nc(NCCO)n1CC1CCCCC1)-c1ccccc1CC21CCCC1,?,23µM*,9%,18%,5%,8
Cc1ccc2c(c1)[C@H]1[C@H](CO2)[C@H](c2ccccc2)[C@]2(C)C(=O)Nc3cc(F)c(F)cc3C(=O)N12,?,5.2µM*,·,23µM*,·,-2
CCc1cc(Cn2nc(-c3ccccc3)cc2C(=O)NCC2CC2)on1,?,0.15µM*,·,-1%,·,7
CCCc1nc2oc3c(NCCCN(C)C)ncnc3c2c2c1CCCC2,?,15µM*,?,?,?,-18
CC(OC(=O)c1ccccc1)C(=O)NCc1ccco1 (stereo not drawn),2%,1%,·,-1%,·,-22
N#Cc1cnc(Oc2ccc(Cl)cc2)nc1N,5%,-1%,31%,5%,-9%,1
COc1cccc(C(=O)NC(=S)Nc2ccccc2N2CCOCC2)c1,?,29%,4µM*,7%,6.3µM*,-7
CCOc1cc(NS(C)(=O)=O)c(OCC)cc1NC(=O)c1cccs1,1%,6%,35%,1%,3%,-2
CCc1cccc(NC(=O)CN(c2ccc(C)cc2)S(=O)(=O)c2c(C)noc2C)c1,12%,12µM*,39%,-37%,-1%,16
CCN(CC)S(=O)(=O)c1ccc(N=Nc2c(C)[nH]n(C(N)=S)c2=O)cc1,?,?,0.05µM*,-6%,0.013µM*,8
SMILES,Chronic BCR inh,MCF10A rerep,RORg inh,SW480 rereplic,Gal4-VP16 FLuc,Giardia killer
N#C/C(=C/c1ccc(O)c([N+](=O)[O-])c1)C(=O)Nc1ccccc1,?,4.6µM*,?,6.5µM*,-4%,?
COc1cc(/C=N/NC(=O)c2cc(O)cc(O)c2)ccc1OC(=O)c1ccccc1,?,2%,-29%,-39%,-3%,4
CC(=O)Nc1ccc(NC2=CC(=O)c3ccccc3C2=O)cc1,-6%,-1%,-33%,4%,?,-8
Cc1ccc(/C=C(\C#N)c2nc3ccccc3[nH]2)s1,?,15%,?,?,10µM*,?
O=c1c2cc(Cl)ccc2[nH]c(=S)n1Cc1ccccn1,?,4%,2.2µM*,-2%,3.2µM*,0
COc1ccc([N+](=O)[O-])cc1NC(=O)CN(C)S(=O)(=O)c1ccccc1,-2%,5%,15%,4%,-2%,-13
OC[C@H]1OC(O)[C@@H](O)[C@@H](O)[C@H]1O (stereo partly drawn),·,·,19%,·,-1%,·
O=C1CSC2(CCN(CCCN3c4ccccc4Sc4ccc(Cl)cc43)CC2)N1,·,19µM*,3%[10 µM],7%,-15%,·
O=C(CSc1nc2ccccc2nc1N1CCCCC1)N1CCN(c2ccccc2)CC1,?,4.1µM*,20%,1%,6%,18
CC(C)C1S/C(=N/N=C/c2ccco2)NC1=O (stereo not drawn),0%,9%,0.2µM*,0%,3.2µM*,-16
Cc1cc(Cl)ccc1Nc1nc(NCc2ccco2)nc2nccnc12,·,·,·,·,·,2
Cc1cccc(-c2cc3nc(C)cc(NCCCN(C)C)n3n2)c1,-18%,?,17%[0.365 µM],17%,·,-3
Cc1ccc(C)c(S(=O)(=O)N2CCCOC2CNC(=O)C(=O)NCc2cccnc2)c1 (stereo not drawn),2%,-8%,11%,-1%,-6%,9
COc1ccc(C(=O)Nc2ccc3c4c(cccc24)CC3)cc1,-8%,8%,21%,7%,15%,28
O=C(COC(=O)CCc1nc2ccccc2n1-c1ccccc1)Nc1ccc(N2CCCCC2)cc1,0%,1%,?,-3%,6.3µM*,11
CC(C)Cc1nc2oc3c(Cl)ncnc3c2c2c1CCCC2,12%,29µM*,-28%,9%,-28%,-11
COc1ccc(-n2cnnc2SCC(=O)Nc2cc(S(=O)(=O)N3CCCCC3)ccc2C)cc1,0%,15%,?,0%,2%,-6
O=C1C=CC(=O)N1CCNc1ncc(C(F)(F)F)cc1Cl,?,5.8µM*,5µM*,8.2µM*,6.3µM*,-2
O=C(CCS(=O)(=O)c1ccc(F)cc1)Nc1nnc(-c2cccs2)o1,-3%,?,·,?,·,-2
